Measurements reported in PubChem BioAssay (NCI).
Where “and” joins values, the source holds several entries; their conditions need not be identical. Identical values can stand only once. This is part of a sample that, as a whole, favours compounds with a hit. Of some 83,000 tested, about 20% had one in any assay.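 Assay: single dose, 48 h. Readout: percent growth (0 = no net growth; negative = cell death). Active: <10.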 A number with no mark means an inactive call. Calls of active or inactive are those of the source.

Key:
Assay in all cases: NCI-60 one-dose screen, 48 h (100 = growth as untreated, 0 = no growth, -100 = all killed)
Conditions in all cases: 10 µM unless noted
SK-MEL-2 melanoma = test system: SK-MEL-2 melanoma
EKVX NSCLC = test system: EKVX NSCLC
SN12C renal = test system: SN12C renal
UO-31 renal = test system: UO-31 renal
TK-10 renal = test system: TK-10 renal
ACHN renal = test system: ACHN renal
CAKI-1 renal = test system: CAKI-1 renal
A498 renal = test system: A498 renal
HL-60(TB) leukemia = test system: HL-60(TB) leukemia
CCRF-CEM leukemia = test system: CCRF-CEM leukemia

Structure (SMILES) | growth (SK-MEL-2 melanoma) | growth (EKVX NSCLC) | growth (SN12C renal) | growth (UO-31 renal) | growth (TK-10 renal) | growth (ACHN renal) | growth (CAKI-1 renal) | growth (A498 renal) | growth (HL-60(TB) leukemia) | growth (CCRF-CEM leukemia)
CC/C(Cc1ccccc1)=C(\c1ccc(OCCN2CCCC2)cc1)c1ccc(OC(=O)NCc2ccccc2)cc1 | 95.2% | 66.9% | 54.2% | 33.8% | 84.7% | 63% | 87.8% | 74.1% | -1.94% (active) | 33.7%
Cc1cc[c-]cc1.Fc1c[c-]c(-c2ccccn2)c(F)c1.N#CCC[PH+](CCC#N)c1ccccc1.[Pt+2] | 59.4% | 56.8% | 23.9% | 24.7% | 106% | 6.91% (active) | 14.8% | 52.3% | 2.54% (active) | 10%
N#CC(NC(=O)CCl)=C(Cl)Cl | 51.5% | -45.3% (active) | 29% | -40% (active) | -13.1% (active) | -88.7% (active) | -99.4% (active) | 63.4% | -58.3% (active) | -21.9% (active)
CC1(C)C=Cc2c(ccc3c2[N+]([O-])=C2C3=C[C@@]34NC(=O)[C@]5(CCCN5C3=O)C[C@@H]4C2(C)C)O1 | 69.8% | 34.3% | 30.7% | 73.5% | 83.1% | 39.7% | 27% | 69% | 33.6% | 14.2%
COC(=O)CCP(CCC(=O)OC)c1ccccc1 | 110% | 93.9% | 99.5% | 91.4% | 109% | 108% | 94.6% | 123% | 98.5% | 109%
CC[C@H](C)[C@H](NC(=O)CN(C)C)C(=O)N(C)[C@H](C[C@@H](OC(C)=O)c1nc(C(=O)NC23CC(C(=O)OC)(C2)C3)cs1)C(C)C | 37.5% | 32.8% | 31.3% | 50.1% | 43.5% | 46.9% | 51.6% | 9.1% (active) | -18.9% (active) | 6.24% (active)
COc1ccc(N(CC(=O)NCCC[Te]c2ccccc2)C(=O)c2ccccc2)cc1 | 101% | 2.14% (active) | 19.9% | 12.9% | 97.7% | 87.7% | 84.9% | 16.1% | 36.9% | 15.1%
C=CC1CN2CCC1CC2C(O)c1ccnc2ccccc12 (stereo not given) | -4.22% (active) | 145% | 109% | 67% | 142% | 109% | 144% | 125% | 225% | 304%
O=P(O)(Nc1ccccc1)Nc1ccccc1 | 134% | 80.6% | 99.9% | 81.7% | 106% | 95.9% | 77.2% | 89.3% | 74% | 99.3%
CCC1(CCSC#N)C(=O)NC(=O)NC1=O | 109% | 93.2% | 104% | 87% | 86.5% | 106% | 98.7% | 90.9% | 98.3% | 103%
CCCCS(=O)(=O)Cl | 106% | 94.8% | 104% | 100% | 103% | 110% | 100% | 97.9% | 105% | 103%
CC/C(=C(\c1ccc(OCCN2CCOCC2)cc1)c1ccc(OC(=O)Cc2ccccc2)cc1)c1ccc(Cl)cc1 | 101% | 109% | 98.6% | 87.9% | 93% | 117% | 91.9% | 104% | 95.5% | 98.1%
Cc1cc(NC(=O)NCCCOc2ccc(N3C(N)=NC(N)=NC3(C)C)cc2Cl)ccc1S(=O)(=O)F | 42.2% | 43% | 27.8% | 94.9% | 46.5% | 72.6% | 107% | 94.6% | 29.1% | 32.4%
N#CC(C#N)=Cc1cccc(F)c1 | 112% | 102% | 101% | 95.9% | 104% | 106% | 99.6% | 102% | 97.2% | 101%
C=CC[PH+](c1ccccc1)c1ccccc1.C=CC[PH+](c1ccccc1)c1ccccc1.[Pt+2].[S-]c1nc2ccccc2[nH]1.[S-]c1nc2ccccc2[nH]1 | -72.9% (active) | 33% | -4.98% (active) | 35.2% | -12.2% (active) | 42.3% | 25% | -16.1% (active) | -20.8% (active) | 6.12% (active)
CN(C)c1ccc(N)cc1 | 94.2% and 71.7% | 96.2% and 32.4% | 96.2% and 64.7% | 75% | 117% and 26.5% | 99.5% and 64.9% | 78.2% | 108% and 62.7% | 95.1% and 38.5% | 87.5% and 36%
C=C[Se]CC(=O)/C=C/c1ccccc1 | 99.9% | 70.4% | 73.6% | 39.4% | 103% | 95.5% | 106% | 65.3% | 42.2% | 47.4%
Oc1ccc(O)c(Cl)c1 | 102% | 112% | 89.7% and 99.6% | 56.6% and 75.2% | 124% and 110% | 95.9% and 101% | 93.4% and 101% | 109% and 98.6% | 12.3% and 94.8% | 15.5% and 64.5%
O=C(O)CNCP(=O)(O)O | 98.5% | 106% | 101% | 72.8% | 108% | 123% | 100% | 117% | 95.8% | 90.9%
CC(C)c1cccc(C(C)C)c1O | 113% | 101% and 94.5% | 108% and 104% | 88% | 116% and 94.6% | 104% and 105% | 95.1% and 88.4% | 112% and 113% | 97.9% and 85.9% | 107% and 90.6%
Cn1cc(-c2csc(-c3cn(CCCCN4CCOCC4)c4ccc(F)cc34)n2)c2cccnc21 | 78.7% | 72.7% | 72.2% | 44.4% | 75.4% | 86.3% | 76.1% | 46.7% | 76.2% | -59.6% (active)
CCN(CC)CCn1c(=O)n(C)c2ccccc21 | 109% | 114% | 108% | 92.5% | 111% | 114% | 102% | 104% | 107% | 103%
COc1ccc2c(c1)c(-c1nc(-c3cn(C)c4ncccc34)cs1)cn2CCCCN1CCOCC1 | 64.4% | 60.2% | 68% | 34% | 69.9% | 32% | 41.4% | 58.1% | 24.7% | 2.06% (active)
CSc1cc(/C=C(\C)[C@@H]2C[C@@H]3O[C@]3(C)CCC[C@H](C)[C@H](O)[C@@H](C)C(=O)C(C)(C)[C@@H](O)CC(=O)O2)n(CCNC(=O)OC(C)(C)C)n1 | 75.6% | 78.3% | 84% | 55.5% | 76.8% | 77.8% | 46.4% | 56.6% | 8.76% (active) | 63.9%
